PubChem BioAssay AID1159580 (chemical genetic matrix, 2015)
The whole screen tested about 5,500 compounds, of which about 2,000 (36%) were called active. About 18% were inconclusive and are not listed. Rule as the data show it: active = normalized growth mostly below about 0.91 (no sharp cut-off); inconclusive = no clear call, values can overlap the other calls; inactive = mostly above about 0.92. The list shows a part of the results.

Experiment: chemical genetic growth profiling, strain panel (AID 1159580);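 also: tested at 20 µM; growth read once vehicle control cultures reached saturation at 30 °C; 1 = growth at the plate median or of vehicle wells; lower values mean less growth of the strain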
Details: growth OD

Measured: normalized growth

CC(=O)NC(C(=O)O)C(C)(C)SN=O (centres undefined)
inactive: S. cerevisiae deletion strains, locus YJR043C, strain POL32, stronger effect = lower value 0.995 | S. cerevisiae deletion strains, locus YJR075W, strain HOC1, stronger effect = lower value 1.03 | S. cerevisiae deletion strains, locus YKL009W, strain mrt4, stronger effect = lower value 0.957 | S. cerevisiae deletion strains, locus YKL068W, stronger effect = lower value 0.99 | S. cerevisiae deletion strains, locus YKL085W, strain MDH1 (second series), stronger effect = lower value 0.987 | S. cerevisiae deletion strains, locus YKL085W, strain MDH1, stronger effect = lower value 0.987 | S. cerevisiae deletion strains, locus YKL160W, strain elf1, stronger effect = lower value 0.996 | S. cerevisiae deletion strains, locus YKL190W, strain CNB1, stronger effect = lower value 1.01 | S. cerevisiae deletion strains, locus YKR001C, strain vps1, stronger effect = lower value 1 | S. cerevisiae deletion strains, locus YKR026C, strain gcn3, stronger effect = lower value 0.989 | S. cerevisiae deletion strains, locus YKR091W, strain srl3, stronger effect = lower value 0.986 | S. cerevisiae deletion strains, locus YLL001W, strain dnm1, stronger effect = lower value 1 | S. cerevisiae deletion strains, locus YLL026W, stronger effect = lower value 1 | S. cerevisiae deletion strains, locus YLL041C, strain sdh2, stronger effect = lower value 0.99 | S. cerevisiae deletion strains, locus YLR027C, strain aat2, stronger effect = lower value 1 | S. cerevisiae deletion strains, locus YLR039C, strain RIC1, stronger effect = lower value 1 | S. cerevisiae deletion strains, locus YLR058C, strain SHM2, stronger effect = lower value 1.01 | S. cerevisiae deletion strains, locus YLR102C, strain apc9, stronger effect = lower value 0.993 | S. cerevisiae deletion strains, locus YLR221C, strain rsa3, stronger effect = lower value 1 | S. cerevisiae deletion strains, locus YLR258W, strain gsy2, stronger effect = lower value 0.994 | S. cerevisiae deletion strains, locus YLR262C, strain YPT6 (second series), stronger effect = lower value 1.02 | S. cerevisiae deletion strains, locus YLR262C, strain YPT6, stronger effect = lower value 1.01 | S. cerevisiae deletion strains, locus YLR268W, strain sec22, stronger effect = lower value 1 | S. cerevisiae deletion strains, locus YLR320W, strain mms22, stronger effect = lower value 0.972 | S. cerevisiae deletion strains, locus YLR330W, strain CHS5, stronger effect = lower value 0.994 | S. cerevisiae deletion strains, locus YLR342W, strain FKS1 (second series), stronger effect = lower value 1.01 | S. cerevisiae deletion strains, locus YLR342W, strain FKS1, stronger effect = lower value 1.01 | S. cerevisiae deletion strains, locus YLR357W, strain rsc2, stronger effect = lower value 0.989 | S. cerevisiae deletion strains, locus YLR370C, strain arc18, stronger effect = lower value 0.991 | S. cerevisiae deletion strains, locus YLR371W, strain rom2, stronger effect = lower value 0.984 | S. cerevisiae deletion strains, locus YLR384C, strain iki3, stronger effect = lower value 0.974 | S. cerevisiae deletion strains, locus YLR418C, strain cdc73, stronger effect = lower value 1.06 | S. cerevisiae deletion strains, locus YML016C, strain PPZ1, stronger effect = lower value 1.01 | S. cerevisiae deletion strains, locus YML032C, strain rad52, stronger effect = lower value 0.979 | S. cerevisiae deletion strains, locus YML120C, strain ndi1, stronger effect = lower value 1 | S. cerevisiae deletion strains, locus YML124C, strain tub3, stronger effect = lower value 0.993 | S. cerevisiae deletion strains, locus YMR058W, strain fet3, stronger effect = lower value 0.993 | S. cerevisiae deletion strains, locus YMR078C, strain ctf18, stronger effect = lower value 0.982 | S. cerevisiae deletion strains, locus YMR125W, strain sto1, stronger effect = lower value 0.98 | S. cerevisiae deletion strains, locus YMR129W, stronger effect = lower value 0.993 | S. cerevisiae deletion strains, locus YMR205C, strain PFK2, stronger effect = lower value 1.01 | S. cerevisiae deletion strains, locus YMR223W, strain ubp8, stronger effect = lower value 0.995 | S. cerevisiae deletion strains, locus YMR231W, strain pep5, stronger effect = lower value 0.979 | S. cerevisiae deletion strains, locus YMR263W, strain SAP30, stronger effect = lower value 1.03 | S. cerevisiae deletion strains, locus YMR307W, strain GAS1, stronger effect = lower value 0.995 | S. cerevisiae deletion strains, locus YNL067W, strain RPL9B, stronger effect = lower value 1.02 | S. cerevisiae deletion strains, locus YNL071W, strain lat1, stronger effect = lower value 0.989 | S. cerevisiae deletion strains, locus YNL128W, strain TEP1, stronger effect = lower value 1.03 | S. cerevisiae deletion strains, locus YNL153C, strain GIM3, stronger effect = lower value 1.01 | S. cerevisiae deletion strains, locus YNL209W, strain ssb2, stronger effect = lower value 0.993 | S. cerevisiae deletion strains, locus YNL233W, strain BNI4, stronger effect = lower value 1.01 | S. cerevisiae deletion strains, locus YNL248C, strain rpa49, stronger effect = lower value 0.994 | S. cerevisiae deletion strains, locus YNL250W, strain rad50, stronger effect = lower value 0.989 | S. cerevisiae deletion strains, locus YNL271C, strain bni1, stronger effect = lower value 1 | S. cerevisiae deletion strains, locus YNL298W, strain CLA4, stronger effect = lower value 0.983 | S. cerevisiae deletion strains, locus YNL307C, strain MCK1, stronger effect = lower value 1.01 | S. cerevisiae deletion strains, locus YNL322C, strain KRE1 (second series), stronger effect = lower value 0.997 | S. cerevisiae deletion strains, locus YNL322C, strain KRE1, stronger effect = lower value 1.01 | S. cerevisiae deletion strains, locus YNR049C, strain mso1, stronger effect = lower value 0.981 | S. cerevisiae deletion strains, locus YNR052C, strain pop2, stronger effect = lower value 0.991 | S. cerevisiae deletion strains, locus YOL006C, strain TOP1, stronger effect = lower value 1.09 | S. cerevisiae deletion strains, locus YOL012C, strain htz1 0.758 | S. cerevisiae deletion strains, locus YOL147C, strain pex11, stronger effect = lower value 0.995 | S. cerevisiae deletion strains, locus YOR001W, strain rrp6, stronger effect = lower value 0.971 | S. cerevisiae deletion strains, locus YOR061W, strain CKA2, stronger effect = lower value 1.01 | S. cerevisiae deletion strains, locus YOR069W, strain VPS5, stronger effect = lower value 1 | S. cerevisiae deletion strains, locus YOR070C, strain gyp1, stronger effect = lower value 0.979 | S. cerevisiae deletion strains, locus YOR080W, strain dia2, stronger effect = lower value 0.994 | S. cerevisiae deletion strains, locus YOR083W, strain WHI5, stronger effect = lower value 1 | S. cerevisiae deletion strains, locus YOR106W, strain vam3, stronger effect = lower value 0.999 | S. cerevisiae deletion strains, locus YOR136W, strain idh2, stronger effect = lower value 0.984 | S. cerevisiae deletion strains, locus YOR144C, strain elg1, stronger effect = lower value 0.989 | S. cerevisiae deletion strains, locus YOR184W, strain ser1, stronger effect = lower value 0.978 | S. cerevisiae deletion strains, locus YOR265W, strain rbl2, stronger effect = lower value 0.991 | S. cerevisiae deletion strains, locus YOR270C, strain vph1, stronger effect = lower value 0.982 | S. cerevisiae deletion strains, locus YOR290C, strain snf2, stronger effect = lower value 0.981 | S. cerevisiae deletion strains, locus YOR316C, strain cot1, stronger effect = lower value 0.989 | S. cerevisiae deletion strains, locus YPL051W, strain arl3, stronger effect = lower value 0.987 | S. cerevisiae deletion strains, locus YPL055C, strain LGE1, stronger effect = lower value 1.04 | S. cerevisiae deletion strains, locus YPL078C, strain atp4, stronger effect = lower value 0.988 | S. cerevisiae deletion strains, locus YPL106C, strain sse1, stronger effect = lower value 0.97 | S. cerevisiae deletion strains, locus YPL240C, strain hsp82, stronger effect = lower value 0.999 | S. cerevisiae deletion strains, locus YPL241C, strain CIN2, stronger effect = lower value 1.01 | S. cerevisiae deletion strains, locus YPR119W, strain clb2, stronger effect = lower value 0.998 | S. cerevisiae deletion strains, locus YPR141C, strain kar3, stronger effect = lower value 0.995 | S. cerevisiae deletion strains, locus YPR163C, strain tif3, stronger effect = lower value 0.986 | S. cerevisiae deletion strains, locus YPR167C, strain met16, stronger effect = lower value 1 | S. cerevisiae deletion strains, strain wtn01, stronger effect = lower value 1.01 | S. cerevisiae strains, strain wild type, stronger effect = lower value 0.999
